These results are taken from PubChem BioAssay.

Structures are written as SMILES. Activity calls are given as the source filed them. Unless noted, no rule for the calls is given here.

For test [1], the system named is XIP peptide (Xip251-270) binding. The test can be described thus: XIP fragment 251-270 binding compounds – biochemical, small-molecule microarray, fluorescence 635/667 nm, 0.1 µg/mL protein, primary screen (AID 1182). Particulars: fluorescent protein binding, 635 nm, higher = more signal, called active from +8 up or from −8 down.
Test [2] deals with XIP peptide (Xip251-270). The test can be described thus: compounds binding XIP fragment 251-270 – biochemical, small-molecule microarray, fluorescence 635/667 nm, 0.5 µg/mL protein, primary screen (AID 1183). The following applies: fluorescence 635 nm, higher = more signal.
Test [3] is described as follows: blood-stage malaria parasite viability loss – strain 3D7, DAPI fluorescence, 100 nL, primary screen (AID 1184).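 Also: parasites grown inside human red blood cells in medium with human serum.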 The following applies: P. falciparum 3D7 growth, 3 d, higher = more signal.
The target of test [4] is Homeobox protein Hox-A13 (Mus musculus) (UniProt Q62424). In words: disruptors of Hoxa13 oligonucleotide interaction – biochemical, fluorescence polarization, labeled oligonucleotide, primary screen (AID 1185). The following applies: Hoxa13:DNA binding, 15 min, higher = more signal, called active from +8 up or from −8 down. On the technique in general: In fluorescence polarisation assays a small probe gives low polarisation when free and higher when bound to something large.
Sequence of Homeobox protein Hox-A13 (Mus musculus) (Q62424 whole entry, looked up): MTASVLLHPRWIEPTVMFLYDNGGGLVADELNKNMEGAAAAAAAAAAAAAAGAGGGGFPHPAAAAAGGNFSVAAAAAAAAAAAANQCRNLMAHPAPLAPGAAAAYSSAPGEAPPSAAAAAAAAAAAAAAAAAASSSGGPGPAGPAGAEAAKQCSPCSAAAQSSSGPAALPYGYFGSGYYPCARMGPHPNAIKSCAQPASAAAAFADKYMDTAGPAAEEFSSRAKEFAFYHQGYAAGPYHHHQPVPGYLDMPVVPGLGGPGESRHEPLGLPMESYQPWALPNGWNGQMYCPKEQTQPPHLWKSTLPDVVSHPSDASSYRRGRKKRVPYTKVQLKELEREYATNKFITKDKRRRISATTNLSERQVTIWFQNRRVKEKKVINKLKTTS

The nature of test [5]: blockers of DNA damage checkpoint Chk1 activation – imaging, HeLa, hydroxyurea, phospho-Chk1 antibody, percent positive cells, primary screen (AID 1186). The following applies: hydroxyurea-induced phospho-Chk1 immunofluorescence imaging, higher = more signal.
The nature of test [6]: blockers of DNA damage checkpoint Chk1 activation – imaging, HeLa, hydroxyurea, phospho-Chk1 nuclear intensity, primary screen (AID 1187). The following applies: hydroxyurea-induced phospho-Chk1 immunofluorescence imaging, higher = more signal.

`COC(=O)[C@H]1[C@@H]2COc3ccccc3[C@H]2N[C@H]1C(=O)OC`: the composite z-score is 0.22 (inactive) in test [1] and 0.522 in test [2]. Besides, the z-score in test [3] was 0.535; in test [4], -0.726 (inactive); in test [5], -0.953 (inactive); in test [6] it was -0.134 (inactive).
For `CC(C)CN1C(=O)[C@@]2(Cc3ccccc31)c1ccccc1C(=O)N(C1CCCCC1)[C@H]2c1ccc(CO)cc1`, the composite z-score in test [1] is 1.15 (inactive); in test [2], -0.906. Moreover, the z-score in test [3] is -1.38; in test [4] it was -0.429 (inactive); in test [5], -0.81 (inactive); in test [6], -1.17 (inactive).
Regarding `CC(C)C[C@@H]1NC(=O)[C@H]2C[C@@H](C(=O)NCCCCCC[N+](C)(C)C)[C@@H](c3ccc(O)cc3)N2C1=O`, the values for the composite z-score in test [1] and in test [2] were 0.28 (inactive) and 0.608, respectively. In addition, the z-score was 1.17 in test [3], -3.14 (inactive) in test [4], 0.554 (inactive) in test [5] and 0.61 (inactive) in test [6].
Regarding `Cc1ccc(S(=O)(=O)c2cc3oc2CC[C@@H](CO)NC(=O)N(C)Cc2cn(nn2)C[C@H](Cc2ccccc2)NC3=O)cc1`, the composite z-score in test [1] is -0.126 (inactive); in test [2], -0.612. Moreover, the z-score in test [3] is -0.746; in test [4], -4.42 (inactive); in test [5] it was -0.131 (inactive); in test [6] it was -0.0334 (inactive).
Take `CCOC(=O)C1=CCC(c2cccc3ccccc23)N(S(=O)(=O)c2ccc(C)cc2)C1` (stereo not drawn): the composite z-score in test [1] was 0.225 (inactive); in test [2], 0.449. Besides, the z-score in test [3] is -1.77; in test [4], -1.57 (inactive); in test [5], 0.18 (inactive); in test [6], -0.129 (inactive).
In the case of `COc1ccc([Si](C)(C)[C@H]2[C@H](CC(=O)N(CCO)Cc3ccccc3)O[C@@]3(C(=O)N(C)c4ccccc43)[C@@H]2C)cc1`, the figures for the composite z-score in test [1] and in test [2] were 0.0642 (inactive) and 0.369, respectively. Besides, the z-score was -0.134 in test [3], -6.95 (inactive) in test [4], -0.217 (inactive) in test [5] and -0.251 (inactive) in test [6].
For `C[C@]1(C(=O)NCCN2CCOCC2)c2ccccc2C(=O)N(Cc2ccccc2)[C@H]1c1ccc(CO)cc1`, the composite z-score was 0.946 (inactive) in test [1] and 0.78 in test [2]. Further, the z-score was -1.22 in test [3], -3.99 (inactive) in test [4], 0.0553 (inactive) in test [5] and 0.0648 (inactive) in test [6].
For the compound `C=CCNC(=O)[C@@H]1[C@H]2C(=O)O[C@H](c3ccccc3)[C@H](c3ccccc3)N2[C@H](c2ccc(OCCO)cc2)[C@@]12C(=O)N(C(=O)OCCOC)c1ccc(C#CC3(O)CCCCCC3)cc12`, the values for the composite z-score in test [1] and in test [2] were 0.87 (inactive) and 0.675, respectively. Further, the z-score was -2.33 in test [3], 2.65 (inactive) in test [4], -0.0211 (inactive) in test [5] and 0.0364 (inactive) in test [6].
As to `CCOC(=O)C[C@H]1[C@H](OC(=O)c2cc3ccccc3oc2=O)[C@@H](NC(=O)c2ccc3ccccc3c2)c2cc(OCCCO)ccc2N1C(=O)c1ccc2ccccc2n1`, the composite z-score in test [1] was 0.227 (inactive); in test [2] it was -0.333. In addition, the z-score in test [3] is -1.6; in test [4], -1.06 (inactive); in test [5], -0.0364 (inactive); in test [6], 0.034 (inactive).
On to `C=C(/C(=C/C[C@@H](OC(=O)c1ccncc1)c1ccc(CO)o1)c1cnc2ccccc2c1)C(C)C`, for which the composite z-score in test [1] is 1.11 (inactive); in test [2], 0.766. In addition, the z-score in test [3] is -0.599; in test [4], -4.89 (inactive); in test [5], -0.33 (inactive); in test [6], -0.232 (inactive).
In the case of `CCCC=C(CCC)[C@@H](NS(=O)(=O)c1ccc(-c2ccccc2)cc1)c1ccc(C(=O)OC)cc1`, the results for the composite z-score in test [1] and in test [2] were 0.046 (inactive) and -0.203, respectively. For the same compound, the z-score is -1.37 in test [3], -1.02 (inactive) in test [4], -0.361 (inactive) in test [5] and -0.761 (inactive) in test [6].
Take `CCOC(=O)[C@H]1C/C=C/C[C@H](C(=O)OCC)C(=O)O[C@H]2[C@@H](OC)O[C@H](CO)[C@@H](OC(=O)Nc3ccc(Br)cc3)[C@@H]2OC1=O`: the composite z-score in test [1] is 0.709 (inactive); in test [2], 0.867. Further, the z-score in test [3] is -1.85; in test [4], -0.239 (inactive); in test [5], -0.181 (inactive); in test [6] it was -0.26 (inactive).
With `COc1ccc(CCN2C(=O)[C@@]3(c4ccc([N+](=O)[O-])cc4)CC(=O)N(CC45CC6CC(CC(C6)C4)C5)[C@@H]3c3ccc(CO)cc32)cc1`, the composite z-score in test [1] is -0.038 (inactive); in test [2] it was 0.93. Besides, the z-score was -1.07 in test [3], -2.14 (inactive) in test [4], 0.33 (inactive) in test [5] and 0.522 (inactive) in test [6].
For `[N-]=[N+]=NCc1ccccc1[C@H]1OC(c2ccc(OCCCO)cc2)=N[C@@]1(Cc1ccccc1N=[N+]=[N-])C(=O)NCc1ccccc1`, the composite z-score in test [1] was 0.0116 (inactive); in test [2], 0.649. For the same compound, the z-score is -2.49 in test [3], -1.23 (inactive) in test [4], -0.0872 (inactive) in test [5] and -0.747 (inactive) in test [6].
As for `CCC#CCN(Cc1ccccc1Br)[C@H](/C=C/c1ccccc1)[C@@H](O)Cc1ccccc1`, the composite z-score in test [1] is -0.276 (inactive); in test [2] it was -0.613. Moreover, the z-score in test [3] is -0.609; in test [4] it was 0.462 (inactive); in test [5], -0.415 (inactive); in test [6], -0.241 (inactive).
With `CCCNC(=O)[C@@]1(Sc2ccc(C)cc2)CC(=O)N(Cc2ccccc2Cl)[C@@H]1c1ccc(CO)cc1`, the results for the composite z-score in test [1] and in test [2] were 0.266 (inactive) and -0.271, respectively. Also, the z-score was -1.79 in test [3], -1.4 (inactive) in test [4], -0.423 (inactive) in test [5] and -0.365 (inactive) in test [6].
As to `C=CCN(C(=O)C1N(c2ccc(CCO)cc2)C(=O)C2C(C(=O)O)C3C=CC21O3)C(C)(C)C` (stereo not drawn), the composite z-score in test [1] was 0.865 (inactive); in test [2], -1.52. For the same compound, the z-score in test [3] is -1.71; in test [4], 0.729 (inactive); in test [5], 0.0293 (inactive); in test [6] it was -0.112 (inactive).
Consider `Cc1ccc(S[C@]2(C(=O)NCCCN(C)C)CC(=O)N(C3CCCCC3)[C@@H]2c2ccc(CO)cc2I)cc1`, for which the composite z-score in test [1] was -0.605 (inactive); in test [2] it was -0.697. Further, the z-score in test [3] was -1.65; in test [4], 0.756 (inactive); in test [5], -0.212 (inactive); in test [6], -0.074 (inactive).
